# According to the supplement of paper PMC3334620:
# The full ranking holds about 33,000 sequences; the median of “E-score (-0.5 to 0.5)” is about -0.036, and the highest 2% start at about 0.37. This is one part of a sample in which the highest values are shown more often than they occur.
# Target: T1, Yer064c (UniProt P40041)
# T1 sequence: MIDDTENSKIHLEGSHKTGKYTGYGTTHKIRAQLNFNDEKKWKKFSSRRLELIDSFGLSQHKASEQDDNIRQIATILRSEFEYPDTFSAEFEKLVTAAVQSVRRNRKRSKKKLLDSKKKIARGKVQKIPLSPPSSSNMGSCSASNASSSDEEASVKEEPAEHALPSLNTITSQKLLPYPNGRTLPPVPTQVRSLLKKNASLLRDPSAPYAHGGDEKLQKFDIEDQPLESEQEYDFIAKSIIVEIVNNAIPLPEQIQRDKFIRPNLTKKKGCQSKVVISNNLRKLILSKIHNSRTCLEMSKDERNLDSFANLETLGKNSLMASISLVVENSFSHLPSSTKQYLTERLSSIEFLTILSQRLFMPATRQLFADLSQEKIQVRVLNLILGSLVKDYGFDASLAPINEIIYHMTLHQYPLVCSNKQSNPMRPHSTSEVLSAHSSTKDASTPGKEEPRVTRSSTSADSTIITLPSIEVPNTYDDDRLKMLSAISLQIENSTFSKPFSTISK
# Assay: PBM E-score (8-mer binding enrichment) (E-score (-0.5 to 0.5)); higher = stronger / more preferred TF binding
# Details: protein concentration: 200 nM; construct: GST-full length
# Method in brief: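 E-scores (a modified Wilcoxon-Mann-Whitney statistic) were assigned by the Universal PBM Analysis Suite to every ungapped eight-base word pooled with its reverse complement. The input came from universal all-10-mer Agilent arrays made double-stranded by primer extension and probed with GST-tagged yeast transcription factors at about 100-200 nM. Fluorescent anti-GST detected bound protein, and masliner normalised the scans.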
row,Sequence,PBM E-score
1,CAGGACCC,-0.208
2,CTCGAGTA,0.109
3,CTAGAGGC,-0.0949
4,CCCGAGGG,-0.0969
5,ACTGATTA,0.343
6,AGTCGCAC,0.353
7,GGTGACCA,0.0718
8,ACGCGACA,-0.128
9,GGGATTCA,0.147
10,CCTGGACA,-0.127
11,AACTCTGC,0.0728
12,ACCCATCT,0.182
13,ACTTGACA,0.0454
14,AGGGGGAT,-0.373
15,GGGAGTTA,-0.0443
16,ACTACTCA,0.344
17,AACTAGTC,0.355
18,CTAGTCTA,0.205
19,AATGAATC,0.39
20,AGAAAATC,0.0604
21,AACTACCC,-0.158
22,CCGTTTGA,0.0399
23,CATGTTCC,-0.138
24,CTGTAAGC,-0.0285
25,TAGTCACA,0.478

row,Sequence,PBM E-score
1,CCGAATCC,-0.186
2,TCAACAGA,0.211
3,CGGTAGAG,-0.118
4,AGACTCCG,0.367
5,ACAGAGTC,0.37
6,GTTATGGA,-0.119
7,AAGCGACA,-0.208
8,AAGTCAAT,0.305
9,ATCGAGTC,0.389
10,GAGAACGA,-0.0613
11,CGAGTCCC,0.24
12,AAGACTAC,0.413
13,ACCCTGTG,-0.0328
14,CGACTCAG,0.45
15,ACTATGAC,0.372
16,GGACTACC,0.284
17,AATACCAC,-0.172
18,ATGTAGTA,0.0442
19,ACTCACGC,0.357
20,CCGTTATC,0.0125
21,CAGTAAAA,-0.0284
22,CGTTAGAC,-0.00028
23,AGGATTTC,-0.125
24,AATAGTCG,0.346
25,CACTTAGA,0.0684

row,Sequence,PBM E-score
1,GCCTGCGA,-0.22
2,AATCACGC,0.391
3,AGTAGTAA,0.156
4,CGTCATAC,0.192
5,AGTAGTAG,0.00559
6,AATTGACC,-0.0998
7,ACTCACCC,0.401
8,GAGACACA,0.288
9,CTAGAGTC,0.366
10,ACGCGACT,0.376
11,GACTAACC,0.44
12,GGTCACAA,0.0763
13,ACGCACAG,-0.247
14,AATATATC,-0.0361
15,CGGACTCC,0.191
16,GGGCACCC,-0.269
17,TACATTGA,0.0284
18,CACTAACA,0.0977
19,CAATCACA,0.346
20,GGCCTGAC,0.109
21,GGGACACA,0.0557
22,ACGCGAGC,-0.0659
23,ATCGCACG,-0.0772
24,AAGACTCG,0.373
25,CGTGACTC,0.481

row,Sequence,PBM E-score
1,GCTATGAC,0.307
2,CAGCAAGA,-0.11
3,AGTCAGAA,0.434
4,AGCCATTC,0.0873
5,CAGAGTGG,-0.106
6,GAGTTCTA,0.0136
7,ACATGAGC,0.046
8,CTCAATCA,0.402
9,CCTGCCAG,-0.212
10,AGAATCAC,0.374
11,AATAGTCT,0.297
12,ACGGATTA,0.1
13,AGTCTTAG,0.408
14,AAAAGAAC,-0.144
15,ACACGTGC,-0.0356
16,AGTCAATA,0.383
17,GGAAGCCC,-0.374
18,GATCACTA,0.135
19,GCCAACCC,-0.343
20,CAGAGTCC,0.212
21,ACTGACCC,0.0295
22,GCGTTGCC,-0.252
23,ATTCACCC,0.0614
24,CACTCGAA,0.212
25,AAGTGACG,0.0587

row,Sequence,PBM E-score
1,TCCAGCCA,-0.198
2,GACTCTCA,0.418
3,ATTACTCA,0.329
4,GCAAGTCA,0.361
5,CGTGACGA,0.0595
6,ACGTGACG,-0.176
7,AAGATTAC,0.241
8,AATGACTA,0.487
9,AAGATACG,-0.0653
10,GCAAAGCC,-0.263
11,GGGCCCGA,-0.142
12,CTAGGTAC,0.0158
13,CCGCACCA,0.017
14,ATCTTCCG,-0.0471
15,CGCTGGTA,-0.0555
16,TAGTCATA,0.489
17,GAATAGTA,-0.0424
18,CATCATGG,0.0236
19,AGACTGAA,0.241
20,ACGCATAT,-0.225
21,ACTCACGG,0.376
22,CTTACTCA,0.373
23,CTTTCAAA,0.0256
24,AATAAGAC,0.175
25,AACGCACA,-0.185

row,Sequence,PBM E-score
1,CGGACTCA,0.411
2,TGAAGTCA,0.445
3,GTAAGTAA,0.0006
4,ACAAGTCG,0.0706
5,GAGTCAAA,0.461
6,GTTGACGA,0.126
7,TAGGGCCA,-0.307
8,GTTCCAAA,-0.00663
9,ATCCGTTG,-0.037
10,ACAGCCTA,-0.0814
11,GTCCTCGA,0.197
12,TGTCCTAA,-0.0793
13,AGTCAACG,0.443
14,TAATCAAA,0.315
15,CCCGGCAA,-0.166
16,CCAACAAA,-0.069
17,AGTCATCC,0.49
18,AAGACACA,0.0498
19,AAGTCTCA,0.239
20,AGTGACGG,-0.0747
21,ATTCAGTG,0.214
22,AGACCAAA,0.0161
23,ATCCTTAG,-0.107
24,ACTAGTCT,0.345
25,ATCATACA,0.236

row,Sequence,PBM E-score
1,GAATCAAC,0.358
2,AGGAATCA,0.429
3,AGGTCATG,0.17
4,CTTCATGC,-0.12
5,AATCTTAA,0.244
6,ACTCACAC,0.364
7,AGGCATTG,-0.171
8,AGCGACTG,0.255
9,AAAGGAAG,-0.0963
10,CTAATCAA,0.264
11,AAGATTCA,0.37
12,CTACTGAG,0.157
13,GACTCGAA,0.396
14,ACAATCTC,-0.108
15,AAGAGTCC,0.303
16,AAAGACTC,0.409
17,GACTACGA,0.413
18,CGCAATCA,0.302
19,CCTGACGA,0.115
20,ATTCCATA,-0.0291
21,ATATTGGC,-0.228
22,AGGACTTC,0.201
23,GTCATGAC,0.432
24,CGACACTA,-0.0389
25,CCTTACAG,-0.2
